In PubChem BioAssay AID1486 (The Scripps Research Institute Molecular Screening Center, 2009):
Out of some 220,000 compounds screened, about 2,400 (1.1%) were called active. Only a selection was taken, and actives are over-represented in it overall. A number with no mark means an inactive call.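 The calls were made as follows: active = inhibition above a per-campaign cutoff, the mean inhibition of all tested compounds plus 3 SD (cut at about 27% in these data); inactive = the rest.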

Assay: parental Ba/F3 cell viability inhibition, counter-screen for JAK2V617F inhibitor project, murine pro-B, CellTiter-Glo luminescence (AID 1486);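 also: 0% = DMSO wells and 100% = JAK Inhibitor I control wells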
Settings: CellTiter-Glo ATP luminescence, at 5.6 µM, stronger effect = higher value

Compound | inhibition
CC(=O)c1sc(NC(=O)c2cccc3ccccc23)nc1C | 4.12%
CCCNC(=O)OC[C@H]1O[C@H](CCO/N=C/[C@@H](NS(=O)(=O)c2ccc(C)cc2)[C@H](C)/C=C/CC(=O)OC)C=C[C@@H]1Oc1ccc(OC)cc1 | 1.98%
O=C(Nc1ccc(Cl)cc1)N1CCc2[nH]c3ccccc3c2C1 | 4.99%
CC(NC(=O)c1cccc2ccccc12)c1ccc2c(c1)CCCC2 (stereo not drawn) | 46.5% (active)
Cc1ccc(C2CCN(C(=S)Nc3cccc(Cl)c3)C2)cc1 (stereo not drawn) | 54% (active)
Cc1ccc(/C=N/NC(=O)CN2CCN(Cc3ccccc3)CC2)s1 | 0.65%
O=C(COC(=O)CCc1nc2ccccc2c(=O)[nH]1)Nc1ccc(N2CCOCC2)cc1 | -2.42%
COc1ccc(OCCC(=O)c2ccc(OC)cc2)cc1 | -3.65%
N#Cc1ncc(C(F)(F)F)cc1Oc1cccnc1 | 3.06%
CC(=O)NC(=S)Nc1ccc(NC(=S)NC(=O)c2ccc([N+](=O)[O-])cc2)cc1 | -2.36%
CC(=O)c1ccc(Oc2cc(C)nc(-n3nc(C)cc3C)n2)cc1 | 73.9% (active)
COc1ccc(NC(=O)C(CC(C)C)NS(=O)(=O)c2ccc3c(c2)CCN3C(C)=O)cc1OC (stereo not drawn) | 1.81%
Cc1cc(N2CCN(Cc3ccc4c(c3)OCO4)CC2)n2ncnc2n1 | 8.83%
Cc1ccc(C2NC(C(=O)O)CS2)cc1 (stereo not drawn) | 4.83%
Cc1cc(C)n(-c2nc(C(F)(F)F)nc3ccccc23)n1 | 7.14%
COc1cccc(C(O)Cc2nc3ccccc3n2C)c1OC (stereo not drawn) | 0.12%
CS(=O)(=O)c1ccc2nnn(OCC(=O)Nc3cccc(C#N)c3)c2c1 | -2.77%
O=C(Nc1ccccc1Cl)/C(Cl)=C(\Cl)S(=O)c1ccccc1 (stereo not drawn) | 104% (active)
Cc1ccccc1NC(=O)CN1C(=O)N/C(=C\c2cccn2-c2cccc(C(=O)O)c2)C1=O | 7.07%
Cc1ccc(-c2cnc(NC(=O)CCC(=O)N(C)Cc3ccccc3)n2C)cc1 | 62.4% (active)
CCOC(=O)C1=C(N)N2C(=O)C(C)SC2=C(C(=O)OCC)C1c1cc(OC)c(OC)c(OC)c1 (stereo not drawn) | 66% (active)
Cc1ccc(OCC(=O)N/N=C\c2ccco2)c(C)c1 | -2.78%
O=S(=O)(c1ccc(Br)cc1)n1ccc2ccccc21 | 36.7% (active)
Cc1nc2ccccc2nc(=O)c1NNc1ccc([N+](=O)[O-])cc1 | 4.24%

Compound | inhibition
COc1ccc(OC)c(Nc2nc(-c3ccc(O)c(O)c3)cs2)c1 | 7.93%
c1ccc(-n2ncc3c(N4CCCC4)ncnc32)cc1 | 2.78%
O=C1NC(c2ccc(-c3ccccc3[N+](=O)[O-])o2)C(C(=O)c2ccc(Cl)cc2)C(O)(C(F)(F)F)N1 (stereo not drawn) | 6.99%
Cc1cc(NC(=O)CN2C(=O)NC(C)(CCc3ccccc3)C2=O)no1 (stereo not drawn) | -0.49%
COc1ccc(Cl)cc1NC(=O)NC(C)C(C)(C)C (stereo not drawn) | 2.98%
COc1cc2c(cc1/C=C1/NC(=O)N(c3ccccc3)C1=O)OCO2 | 10.5%
CCOC(=O)c1cn(Cc2cccc(C)c2)nn1 | 2.15%
CC(C)(C)c1nnc(NC(=O)C2c3ccccc3Oc3ccccc32)s1 | 0.88%
CC(C)C(C)(C#N)NC(=O)CSc1nncn1-c1ccccc1 (stereo not drawn) | 6.72%
CCOn1c(SC(C)C)nc2ccccc2c1=O | 3.34%
CCOc1ccccc1Oc1cn[nH]c1-c1ccc(OC)cc1O | 94.7% (active)
COc1ccc(Nc2nc(-c3ccccc3)cs2)cc1 | 4.08%
COc1ccc(-n2nnnc2-c2nc3ccccc3s2)cc1 | 2.01%
Cc1ccc(CNC(=O)CCNC(=O)Cn2ccc3ccccc3c2=O)cc1 | 8.67%
S=c1ccc2ccccc2[nH]1 | 2.2%
Fc1ccc2[nH]c3c(N4CCSCC4)ncnc3c2c1 | 2.75%
COc1ccc(CS(=O)/C(Cl)=C(/Cl)C(=O)Nc2ccc(OC)nc2)cc1 (stereo not drawn) | 104% (active)
O=C(Nn1c(SCc2ccc([N+](=O)[O-])cc2)nc2ccccc2c1=O)c1ccc(F)cc1 | -1.55%
Cc1cc(OCCCC(=O)NCCN2C(=O)S/C(=C\c3cccnc3)C2=O)ccc1Cl | 6.03%
O=C1CC(c2ccccc2)CC(O)=C1C=NCCN1CCOCC1 (stereo not drawn) | 2.34%
COc1cccc(CC2(CO)CCCN(Cc3nc(-c4cccs4)oc3C)C2)c1 (stereo not drawn) | 10.4%
COc1ccc(N2CCN(Cc3cc(=O)oc4ccc5ccccc5c34)CC2)cc1 | 5.38%
CN1/C(=C\C(=O)c2cccnc2Cl)C(C)(C)c2ccccc21 | 5.33%
CCOC(=O)N1CCN(S(=O)(=O)c2ccc(C(=O)Nc3ccc(F)cc3F)cc2)CC1 | 53.5% (active)

Compound | inhibition
O=c1cc(-c2ccccc2)[nH]c2cc(F)ccc12 | 72.4% (active)
CCCOc1ccccc1C1CC(=O)Nc2cc3c(cc21)OCO3 (stereo not drawn) | 71.8% (active)
O=c1[nH]c2cccnc2n(CCNc2ncc(C(F)(F)F)cc2Cl)c1=O | 3.7%
CCOC(=O)c1ccc(NNC(C)=O)c([N+](=O)[O-])c1 | -0.42%
O=C(CNCc1cccs1)Nc1cc(S(=O)(=O)N2CCCC2)ccc1Cl | -6.85%
COc1cc2c(cc1OC)CN(C(=O)c1cc(=O)c3ccccc3o1)CC2 | 24.8%
CC[C@H]1CN2CCc3cc(OC)c(OC)cc3[C@@H]2C[C@@H]1C[C@H]1NCCc2cc(OC)c(OC)cc21 | 100% (active)
Nc1nonc1-n1nnc(C(=O)N/N=C/c2cc(Br)ccc2O)c1CSC1=NCCS1 | 4.7%
CCOc1cccc(-n2nnnc2-c2ccc(OC)cc2)c1 | 56.8% (active)
CCOc1ccc(Br)cc1CSC(=N)N | 6.11%
COC(=O)c1ccc(/C=N/N2C(C)CCCC2C)cc1 (stereo not drawn) | -0.91%
COC(=O)[C@H](Cc1ccccc1)NC(=O)[C@@H]1C[C@H]1[C@@H](NC(=O)OCc1ccccc1)c1ccccc1 | 1.6%
O=C(c1ccc(Cl)cc1)N1N=C(c2ccccn2)CC1(O)C(F)(F)F (stereo not drawn) | 0.67%
CCOC(=O)C1=C(CC)OC(N)=C(C#N)C1c1ccc(F)cc1F (stereo not drawn) | 0.94%
COC(=O)C(C)Sc1nc2c(c(=O)n(C)c(=O)n2C)n1Cc1cccc(C)c1 (stereo not drawn) | 4%
CCc1ccc(Oc2nc([N+](=O)[O-])nn2C)cc1 | -0.05%
Cn1c(-c2ccc(F)cc2)cnc1SCC(=O)NNC(=O)Cc1ccccc1 | 1.6%
CCCc1nnc(SCC(=O)N2C(C)CCCC2C)n1CC (stereo not drawn) | 2.43%
Cc1ccc(N/N=C2\COC(C)(C)CC2=O)cc1 | -2.17%
CCCCCn1c(=O)c(C(=O)OCC)c(Cl)c2ccccc21 | -3.36%
CC1=CC(C)(C)NC(=S)N1NC(=O)c1ccccc1Cl | -3.65%
Cc1ccc(C(C)C)cc1OCCN1CCCC1 | 5.38%
CC(C)CC(=O)N1CCC(O)(CS(=O)(=O)Cc2ccccc2)CC1 | 50.5% (active)
CCCn1c(SCC(=O)Nc2ccc(C)c(S(=O)(=O)N3CCOCC3)c2)n[nH]c1=O | 4.59%

Compound | inhibition
CC1=C(C)CC(C(=O)NNC(=O)c2csc3c2CCC(C(C)(C)C)C3)C(C(=O)O)C1 (stereo not drawn) | 4.65%
COc1ccc(C(=O)NC(=S)Nc2ccc(N3CCCC3)cc2)cc1OC | 3.89%
COc1ccc(F)cc1S(=O)(=O)Nc1ccc2c(c1)OCO2 | 3.23%
CN(C)C(=O)c1cccn(Cc2cccc(C(F)(F)F)c2)c1=O | 1.53%
CCCC1=Nc2cc(C(=O)NCc3ccco3)ccc2Sc2ccccc21 | 80.2% (active)
Cc1ccc(-n2c(C)cc(/C=N/Nc3ccc([N+](=O)[O-])cn3)c2C)c(C)c1 | 50.2% (active)
COc1cccc(Cn2cnc3c([N+](=O)[O-])c(C)c(C)cc32)c1 | 9.27%
CC(=O)N/C(=C/c1ccc(OC(F)F)cc1)C(=O)O | 6.54%
Cc1c(C(=O)Nc2cccc(Cl)c2)cn2c(nc3ccccc32)c1C#N | 2.67%
COc1ccc(C2=NOC(C(=O)NCc3ccco3)C2)cc1OC (stereo not drawn) | 64.1% (active)
Cc1ccc2nc(C)cc(N/N=C/c3ccc(F)cc3)c2c1 | 8.42%
COc1ccc(Nc2cc(Cl)ccc2C(=O)O)cn1 | -9.44%
Cc1ccnc(NC(=O)c2ccc(NC(=O)c3ccco3)cc2)c1 | -0.11%
COc1ccc(-n2c(SCC(=O)NCc3ccco3)nnc2-c2c[nH]c3ccccc23)cc1 | 7.39%
COc1ccc(-c2csc(NC3OC(=O)c4ccccc43)n2)cc1 (stereo not drawn) | -1.11%
CCN1CCN(CCNC(=O)c2ccc(/C=C3/Sc4ccccc4N(Cc4cccc(C)c4)C3=O)cc2)CC1 | 13.1%
O=C(COC(=O)c1cc(=O)[nH]c2ccccc12)Nc1nc(-c2cccc(Br)c2)cs1 | 3.32%
O=C(COC(=O)CCCNC(=O)c1ccc(Cl)cc1)Nc1cc(Cl)ccc1Cl | 2.29%
CS(=O)(=O)N1CCN(C(=O)Cc2ccccc2)CC1 | -0.7%
CCCN(CCC)CC(O)COc1ccccc1C(=O)Nc1ccccc1 (stereo not drawn) | 1.95%
CN(C)/C(CN1CCCCC1)=C1\N=C(c2ccccc2)OC1=O | 7.38%
